This note sets out measurements from the OligoGym collection.
Note: reference of the scale not given here.

The target in one test is LHFPL4. Briefly: pooled miR-30 sensor sort-seq; sequence = guide strand. As to conditions: shRNA.
In turn, ATCTTGTAGACCGTAGCCGTGT had a sensor-assay potency score (higher = more potent) of -0.823. As to TAGACCGTAGCCGTGTTGCAGA, the sensor-assay potency score (higher = more potent) is -0.559. On the same count and under the same terms, in the case of TAGTGCTCGTGGTAGAGCTTGG it was -0.315; in that of TGGATGAAGACCACCACGTTGA, -0.905.

For a further test, the target named is LHFPL5. Described as above. Conditions: shRNA.
On to TTGAACATAAGTAACACATTTC, for which the sensor-assay potency score (higher = more potent) is -0.364.

Turning to TAGTTGGTATGGTAGATCTTGG, the sensor-assay potency score (higher = more potent) was -1.03. For the sequence TAGTGTTATAATAAAAGGCTTC, the sensor-assay potency score (higher = more potent) is -0.225. Regarding AACATAAGTAACACATTTCTGA, the sensor-assay potency score (higher = more potent) was -0.109. The sequence TAACACATTTCTGAAGCTGGTA came in with a sensor-assay potency score (higher = more potent) of 0.181. TATAACAAATTACTTGAACATA returned a sensor-assay potency score (higher = more potent) of -1.51. For TAGACTGTGGCCGTGTTGCAGA, the sensor-assay potency score (higher = more potent) is -0.721.

As to TACAGTAGGAGGTCTTGTCTCA, the sensor-assay potency score (higher = more potent) was -0.0507. Still for that read-out and setting: in the case of TTGACGCTGTCGCCGATCCAGT it was -1.35; in that of TTGTCTCAGGAGACTGTCCAGT, -0.336; in that of TTCTGGTTGAGTCAGTGTGGGC, -1.68. The same measure, in the same setting: in the case of TTGCAGATGAAGAACAGGCTGA it was 0.379.
